Laboratory results from PubChem BioAssay AID1159580 (chemical genetic matrix, 2015).
Where “and” joins values, the source holds several entries; their conditions need not be identical. Identical values can stand only once. Out of some 5,500 compounds screened, about 2,000 (36%) were called active. Roughly 18% stayed inconclusive and do not appear here. Cut-off read from the data, not from the text of the source: active = normalized growth mostly below about 0.91 (no sharp cut-off); inconclusive = no clear call, values can overlap the other calls; inactive = mostly above about 0.92. The list shows a part of the results.

Test: chemical genetic growth profiling, strain panel (AID 1159580);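 note: tested at 20 µM; growth read once vehicle control cultures reached saturation at 30 °C; 1 = growth at the plate median or of vehicle wells; lower values mean less growth of the strain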
Conditions: S. cerevisiae deletion strains, growth OD

Measured: normalized growth

COc1ccc2c(c1)[C@]13CCCC[C@H]1[C@H](C2)N(C)CC3
inactive: locus YAL021C, strain ccr4, hits give low values 0.94 | locus YAL026C, strain drs2, hits give low values 1 | locus YAL030W, strain snc1, hits give low values 0.971 | locus YBL061C, strain skt5, hits give low values 0.981 | locus YBR009C, strain hhf1, hits give low values 0.988 | locus YBR021W, strain FUR4, hits give low values 1.01 | locus YBR023C, strain chs3, hits give low values 0.99 | locus YBR171W, strain sec66, hits give low values 0.933 | locus YBR229C, strain ROT2, hits give low values 1.01 | locus YBR231C, strain swc5, hits give low values 0.937 | locus YBR279W, strain paf1, hits give low values 0.998 | locus YCL011C, strain gbp2, hits give low values 0.991 | locus YCL016C, strain dcc1, hits give low values 1.03 | locus YCL029C, strain bik1, hits give low values 0.988 | locus YCL061C, strain MRC1, hits give low values 0.968 | locus YCL069W, strain vba3, hits give low values 0.995 | locus YCR088W, strain abp1, hits give low values 0.952 | locus YDL005C, strain med2, hits give low values 0.97 | locus YDL035C, strain GPR1, hits give low values 1.04 | locus YDL040C, strain nat1, hits give low values 0.962 | locus YDL074C, strain BRE1, hits give low values 0.993 | locus YDL101C, strain DUN1, hits give low values 1 | locus YDL134C, strain PPH21, hits give low values 1.03 | locus YDL185W, strain tfp1, hits give low values 0.989 | locus YDL192W, strain arf1, hits give low values 0.995 | locus YDR001C, strain nth1, hits give low values 0.951 | locus YDR069C, strain doa4, hits give low values 0.943 | locus YDR101C, strain arx1, hits give low values 0.999 | locus YDR137W, strain rgp1, hits give low values 0.999 | locus YDR150W, strain NUM1, hits give low values 1.01 | locus YDR159W, strain sac3, hits give low values 0.955 | locus YDR162C, strain NBP2, hits give low values 1.01 | locus YDR195W, strain ref2 0.926 | locus YDR297W, strain sur2, hits give low values 0.98 | locus YDR318W, strain mcm21, hits give low values 0.988 | locus YDR334W, strain swr1, hits give low values 0.909 | locus YDR335W, strain msn5, hits give low values 0.949 | locus YDR388W, hits give low values 0.993 | locus YDR392W, strain spt3, hits give low values 1.03 | locus YDR502C, strain sam2, hits give low values 0.992 | locus YEL003W, strain gim4, hits give low values 0.966 | locus YEL037C, strain rad23, hits give low values 0.975 | locus YEL061C, strain CIN8 (second series), hits give low values 0.96 | locus YEL061C, strain CIN8, hits give low values 1.01 | locus YER015W, strain faa2, hits give low values 0.961 | locus YER016W, strain bim1, hits give low values 1 | locus YER110C, hits give low values 0.996 | locus YER111C, strain swi4, hits give low values 0.978 | locus YER155C, strain BEM2 (second series), hits give low values 0.886 | locus YER155C, strain BEM2, hits give low values 1 | locus YER167W, strain BCK2, hits give low values 1.01 | locus YFR010W, strain ubp6, hits give low values 0.95 | locus YGL078C, strain dbp3, hits give low values 0.993 | locus YGL086W, strain mad1, hits give low values 0.993 | locus YGL167C, strain pmr1, hits give low values 0.946 | locus YGL173C, strain kem1, hits give low values 1 | locus YGL227W, strain vid30, hits give low values 0.965 | locus YGL240W, strain doc1, hits give low values 0.948 | locus YGL248W, strain PDE1, hits give low values 0.995 | locus YGL253W, strain hxk2, hits give low values 0.998 | locus YGR078C, strain PAC10, hits give low values 0.996 | locus YGR135W, strain pre9, hits give low values 0.964 | locus YGR229C, strain SMI1, hits give low values 1.02 | locus YGR252W, strain gcn5, hits give low values 0.973 | locus YHR013C, strain ard1, hits give low values 0.991 | locus YHR027C, strain rpn1, hits give low values 0.985 | locus YHR030C, strain SLT2, hits give low values 1.01 and 1.03 | locus YHR079C, strain IRE1 (second series), hits give low values 0.984 | locus YHR079C, strain IRE1, hits give low values 1.03 | locus YHR094C, strain hxt1, hits give low values 0.987 | locus YHR129C, strain ARP1, hits give low values 1.01 | locus YHR142W, strain chs7, hits give low values 0.987 | locus YHR200W, strain rpn10, hits give low values 0.996 | locus YIL066C, strain RNR3, hits give low values 1.01 | locus YIL073C, strain SPO22, hits give low values 0.976 | locus YIL125W, strain kgd1, hits give low values 0.987 | locus YIR030C, strain dcg1, hits give low values 0.999 | locus YJL092W, strain hpr5, hits give low values 0.962 | locus YJL095W, strain BCK1 (second series), hits give low values 0.978 | locus YJL095W, strain BCK1, hits give low values 0.966 and 1.04 | locus YJL115W, strain asf1, hits give low values 0.95 | locus YJL129C, strain trk1, hits give low values 0.932 | locus YJL134W, strain LCB3, hits give low values 0.999 | locus YJL154C, strain vps35, hits give low values 0.954 | locus YJL164C, strain tpk1, hits give low values 1.02 | locus YJL166W, strain qcr8, hits give low values 0.929 | locus YJL168C, strain set2, hits give low values 0.99 | locus YJL187C, strain SWE1 (second series), hits give low values 0.994 | locus YJR043C, strain POL32, hits give low values 1.04 | locus YJR066W, strain TOR1, hits give low values 0.984 | locus YJR075W, strain HOC1, hits give low values 0.983 | locus YKL009W, strain mrt4, hits give low values 0.99 | locus YKL068W, hits give low values 0.993 | locus YKL085W, strain MDH1 (second series), hits give low values 0.984 | locus YKL085W, strain MDH1, hits give low values 0.984 | locus YKL160W, strain elf1, hits give low values 0.97 | locus YKR001C, strain vps1, hits give low values 0.997 | locus YKR026C, strain gcn3, hits give low values 0.966 | locus YKR091W, strain srl3, hits give low values 0.966 | locus YLL001W, strain dnm1, hits give low values 0.926 | locus YLL026W, hits give low values 0.986 | locus YLL041C, strain sdh2, hits give low values 0.97 | locus YLR027C, strain aat2, hits give low values 0.966 | locus YLR039C, strain RIC1, hits give low values 1.1 | locus YLR058C, strain SHM2, hits give low values 0.996 | locus YLR102C, strain apc9, hits give low values 0.976 | locus YLR113W, strain HOG1, hits give low values 1.05 | locus YLR221C, strain rsa3, hits give low values 1.01 | locus YLR258W, strain gsy2, hits give low values 0.997 | locus YLR262C, strain YPT6 (second series), hits give low values 0.954 | locus YLR262C, strain YPT6, hits give low values 1.08 | locus YLR268W, strain sec22, hits give low values 0.988 | locus YLR320W, strain mms22, hits give low values 1 | locus YLR330W, strain CHS5, hits give low values 1.01 | locus YLR342W, strain FKS1 (second series), hits give low values 0.997 | locus YLR342W, strain FKS1, hits give low values 0.946 | locus YLR357W, strain rsc2, hits give low values 0.958 | locus YLR370C, strain arc18, hits give low values 0.989 | locus YLR371W, strain rom2, hits give low values 0.993 | locus YLR384C, strain iki3, hits give low values 0.956 | locus YLR418C, strain cdc73, hits give low values 0.957 | locus YML016C, strain PPZ1, hits give low values 1.01 | locus YML032C, strain rad52, hits give low values 0.997 | locus YML120C, strain ndi1, hits give low values 0.973 | locus YML124C, strain tub3, hits give low values 0.997 | locus YMR058W, strain fet3, hits give low values 0.974 | locus YMR078C, strain ctf18, hits give low values 0.982 | locus YMR125W, strain sto1, hits give low values 0.917 | locus YMR129W, hits give low values 0.985 | locus YMR205C, strain PFK2, hits give low values 0.953 | locus YMR223W, strain ubp8, hits give low values 0.965 | locus YMR231W, strain pep5, hits give low values 0.965 | locus YMR307W, strain GAS1, hits give low values 1.09 | locus YNL067W, strain RPL9B, hits give low values 0.99 | locus YNL071W, strain lat1, hits give low values 0.982 | locus YNL153C, strain GIM3, hits give low values 0.981 | locus YNL183C, strain NPR1, hits give low values 0.997 | locus YNL209W, strain ssb2, hits give low values 0.99 | locus YNL233W, strain BNI4, hits give low values 0.982 | locus YNL248C, strain rpa49, hits give low values 0.987 | locus YNL250W, strain rad50, hits give low values 1.01 | locus YNL271C, strain bni1, hits give low values 0.994 | locus YNL298W, strain CLA4, hits give low values 0.991 | locus YNL307C, strain MCK1, hits give low values 0.979 | locus YNL322C, strain KRE1 (second series), hits give low values 0.93 | locus YNR049C, strain mso1, hits give low values 0.976 | locus YNR052C, strain pop2, hits give low values 0.992 | locus YOL012C, strain htz1 0.734 | locus YOL147C, strain pex11, hits give low values 0.989 | locus YOR001W, strain rrp6, hits give low values 0.953 | locus YOR061W, strain CKA2, hits give low values 1.02 | locus YOR069W, strain VPS5, hits give low values 1.01 | locus YOR070C, strain gyp1, hits give low values 0.987 | locus YOR080W, strain dia2, hits give low values 0.945 | locus YOR083W, strain WHI5, hits give low values 0.947 | locus YOR106W, strain vam3, hits give low values 0.939 | locus YOR136W, strain idh2, hits give low values 0.99 | locus YOR144C, strain elg1, hits give low values 0.99 | locus YOR184W, strain ser1, hits give low values 0.99 | locus YOR231W, strain MKK1, hits give low values 1.04 | locus YOR265W, strain rbl2, hits give low values 0.967 | locus YOR270C, strain vph1, hits give low values 0.966 | locus YOR290C, strain snf2, hits give low values 1.01 | locus YOR316C, strain cot1, hits give low values 0.991 | locus YPL051W, strain arl3, hits give low values 0.985 | locus YPL078C, strain atp4, hits give low values 0.933 | locus YPL106C, strain sse1, hits give low values 0.944 | locus YPL240C, strain hsp82, hits give low values 0.967 | locus YPL256C, strain CLN2, hits give low values 1.03 | locus YPR119W, strain clb2, hits give low values 0.981 | locus YPR141C, strain kar3, hits give low values 0.98 | locus YPR163C, strain tif3, hits give low values 1 | locus YPR167C, strain met16, hits give low values 0.987 | strain wtn01, hits give low values 0.986
